# Experimental data reported in PubChem BioAssay (Tox21).
# Inconclusive results are not listed. Unmarked numbers belong to inactive results. Activity calls are given as the source filed them. The call rests on the fitted dose curve; in most records, active means well fitted cell-killing curve with a large enough effect in the repeat runs; inconclusive means weak or mixed curves, or effect the other way; inactive means flat fitted curve, though single readings scatter.
# Assay: cAMP Responsive Elements (CRE) small molecule agonists, cell-based qHTS assay: qHTS cell viability counter screen (AID 2060914); further: nearly all actives have a fitted effect of over 50% in size
# Settings: CRE-bla HEK293T viability, CellTiter-Glo luminescence, 5 h; series mostly up to 92.4 µM; activity change, negative = cytotoxicity: at the top concentration
# Outline: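 Cytotoxicity was measured as ATP luminescence (CellTiter-Glo, 30 min at room temperature) in the same wells as the CRE-bla FRET read-out. HEK293T CRE-bla cells had 3 h compound exposure at 37C/5% CO2.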
# On the % scale 0 is the no-effect control and ±100 the full control effect; potency means the concentration at half of the fitted maximal effect.
SMILES,"activity change, negative = cytotoxicity",Potency
OCCCc1cccnc1,-18.8%,–
Oc1ccc2c(c1)-c1ccccc1C2,-8.13%,–
O=c1c(O)c(-c2ccc(O)c(O)c2)oc2cc(O)cc(O)c12,–,inactive
NC(=O)NC(=O)Cc1ccccc1,4.5% [at 42.5 µM],–
CC(Cc1ccccc1)(NC(=O)CN)c1ccccc1 (stereo not given),21.1% [at 42.5 µM],–
C=C1CC/C=C(\C)CC[C@@H]2[C@@H]1CC2(C)C,0.359%,–
C=CC(=O)NC(C)C,0.251%,–
C=C(C)C(=O)OCCCCCCCC(C)C,-6.51%,–
CCOc1ccc(C(=O)OCCN(CC)CC)cc1,1.78% [at 42.5 µM],–
CCCn1cnc2c1c(=O)n(CCCCC(C)=O)c(=O)n2C,1.72% [at 42.5 µM],–
CCCCCCCCCCN,–,inactive
CCCCC/C=C/C=C/C=O,–,inactive
O=[N+]([O-])c1ccc(O)cc1C(F)(F)F,-15.9%,–
CCc1cccc(C)c1N(C(=O)CS(=O)(=O)O)C(C)COC (stereo not given),2.06%,–
CSc1cnc(C)cn1,4.65% [at 240 µM],–
O=S(=O)(O)c1cccc(S(=O)(=O)O)c1,2.96%,–
CC1=Nc2ccccc2C1(C)C,12.1%,–
CCC(C)C(=O)OCCc1ccccc1 (stereo not given),8.28%,–
CC(COC(=O)c1ccccc1)OC(=O)c1ccccc1 (stereo not given),0.0915%,–
NS(=O)(=O)c1cc2c(cc1Cl)NC(C(Cl)Cl)NS2(=O)=O (stereo not given),3.22% [at 42.5 µM],–

SMILES,"activity change, negative = cytotoxicity",Potency
O=c1[nH]ncc2ccccc12,-11.9%,–
C=CCON/C(CCC)=C1\C(=O)CC(C)(C)C(C(=O)OC)=C1O,23.2%,–
CCCCCCCCCCCCCC[n+]1ccccc1,–,61.1 µM (active)
COc1nc(C)nc(Cl)c1NC1=NCCN1,-3.61% [at 42.5 µM],–
C=Cc1ccccn1,-7.13%,–
CC[C@@H]([C@H](C)O)n1ncn(-c2ccc(N3CCN(c4ccc(OC[C@@H]5CO[C@@](Cn6cncn6)(c6ccc(F)cc6F)C5)cc4)CC3)cc2)c1=O,–,26.6 µM (active)
Brc1cc(-c2ccc(Br)c(Br)c2Br)cc(Br)c1Br,-10.5% [at 42.5 µM],–
O=CC=C(c1ccccc1)c1ccccc1,4.21%,–
CC(=O)OCCOCCOCCOC(C)=O,–,inactive
COC(=O)CCC(=O)O,3.94%,–
CCCCCCCCCOC(=O)CCCCC(=O)OCCCCCCC,-0.475%,–
O=C(O)CNC(=O)CNC(=O)CNC(=O)CSC(=O)c1ccccc1,10.5% [at 42.5 µM],–
C=C[C@](C)(O)CC[C@@H]1[C@@]2(C)CCCC(C)(C)[C@@H]2CC[C@@]1(C)O,-23.8%,–
Cc1c(C(=O)O)cccc1[N+](=O)[O-],-17.3%,–
COc1cc(CNC(=O)CCCC/C=C/C(C)C)ccc1O,-3.16%,–
CC(C)C(OC(=O)c1ccccc1)C(C)(C)COC(=O)c1ccccc1 (stereo not given),-26.1%,–
CC(C)(C)C(=O)c1ccccc1,0.0789%,–
CCOC(=O)[C@H](CCc1ccccc1)N[C@@H](C)C(=O)N1CCC[C@H]1C(=O)O,4.97% [at 42.5 µM],–
Nc1c(Br)cc([N+](=O)[O-])cc1Br,-12.7%,–
CCCN(CCC)c1c([N+](=O)[O-])cc(C(F)(F)F)c(N)c1[N+](=O)[O-],–,60.9 µM (active)
